HT1080 IDH1KD tx: HT-1080 IDH1 knockdown cell toxicity (counter line); AID 686971; 360,000 compounds, 2% hits; Potency, µM (titrated, usually from 46.1 µM), without a hit: at the top dose activity, negative = toxicity, usual class: cytotoxic; HT-1080 IDH1 knockdown viability, ATP luminescence, 48 h;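 note: 0% = DMSO wells and -100% = cell-free medium wells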
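CellTiter-Glo luminescence after 48 h compound exposure at 37 degrees C of IDH1-knockdown HT-1080 cells in 5% FBS RPMI. %Activity scaled between DMSO wells and cell-free media wells, with curves fitted and assigned curve classes.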
KB-V1 cytotox: KB-V1 MDR subline cytotoxicity. KB-V1 MDR cells viability, CellTiter-Glo, 72 h. Potency, µM (titrated, usually from 46.1 µM), usual class: cytotoxic. 400,000 compounds, 3.4% hits. AID 1347076; note: % is set by controls: 0 for no effect and ±100 for the full control effect; nearly all actives have a fitted effect of over 60% in size
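Cytotoxicity toward P-gp-expressing KB-V1 cells was determined as loss of CellTiter-Glo luminescence after 72 h at 37 degrees C. Compounds were tested in quantitative HTS format across a concentration range, with curves fitted to normalized data.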
ATXN2 expr inh: inhibitors of ATXN2 expression; HEK-293 ATXN2-luciferase reporter, luminescence, 24 h; Potency, µM (top dose mostly 57 µM), for inactives: at the top dose activity change, negative = inhibition, actives largely listed as inhibitors; 360,000 compounds, 0.72% hits; note: % is set by controls: 0 for no effect and ±100 for the full control effect; nearly all actives have a fitted effect of over 55% in size
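qHTS (up to 57 uM final) was run with 24 h compound exposure of reporter cells at 37 °C. Each well was multiplexed: SteadyGlo luminescence measured ATXN2-luciferase expression after a fluorogenic Gly-Phe-AFC viability readout (25 uM final).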
S2 tox: reduces viability in counter-screen for ATXN expression inhibitors; Potency, µM (highest dose often 56.7 µM), actives largely listed as cytotoxic; AID 651635; 400,000 compounds, 0.49% hits; S2 cells (HEK-293 line with an ATXN2-luciferase reporter) viability, CellTiter-Fluor protease fluorescence, 24 h; note: nearly all actives have a fitted effect of over 40% in size
KB-3-1 cytotox: kills parental KB-3-1 adenocarcinoma cells | KB-3-1 viability, CellTiter-Glo ATP luminescence, 72 h | Potency, µM (doses to about 46.1 µM), actives largely listed as cytotoxic | 400,000 compounds, 1.4% hits | AID 1347075; note: % is set by controls: 0 for no effect and ±100 for the full control effect; nearly all actives have a fitted effect of over 60% in size
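72 h, 37 °C compound treatment of KB-3-1 parental cells; CellTiter-Glo added, 10 min, luminescence read. Data corrected against DMSO-only plates and normalized before curve fitting.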
HT1080-NT tox: kills 2HG-producing HT-1080-NT fibrosarcoma cells. 360,000 compounds, 1.6% hits. Potency, µM (top dose mostly 46.1 µM), inactives show at the highest dose activity, negative = less viability, usual class: cytotoxic. HT-1080-NT fibrosarcoma viability, CellTiter-Glo ATP luminescence, 48 h. AID 686970;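 note: NT is the 2HG producing partner of a matched IDH1 knockdown line; 0% = DMSO-treated cells and -100% = media-only wells without cells; nearly all actives have a fitted effect of over 55% in size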
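Viability of the 2HG-overproducing fibrosarcoma line after 48 hours of compound exposure at 37 degrees C was determined by luminescence with CellTiter-Glo, and concentration-effect curves were then fitted and categorized.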
* = called active by the depositor; i = inactive; ? = inconclusive; . = no result given; [ ] = dose if it differs, or a comment. This is a sample that favours compounds with a hit; in the whole collection about 6.2% have one here. Calls come from the whole dose curve; as a rule, active = well fitted curve in the direction sought with a large enough effect; inconclusive = small, poorly fitted or top-dose-only effect, or another doubt; inactive = no such curve, though single readings can be large; an effect the other way counts as inactive or inconclusive. Potency is the fitted concentration of half-maximal effect.

SMILES	HT1080 IDH1KD tx	KB-V1 cytotox	ATXN2 expr inh	S2 tox	KB-3-1 cytotox	HT1080-NT tox
COc1ccc(-c2csc3ncnc(N4CCN(c5ccccc5OC)CC4)c23)cc1	-7%	?	32µM*	?	?	-18%
CCCc1nc(-c2ccc(-c3ccc(F)cc3)cc2)no1	6%	21µM*	40%	i	i	12%
CCc1c(C(=O)Nc2ccncc2)csc1C	-28%	16µM*	2%	i	i	-13%
O=C(O)CN1C2=NCCCN2c2ccccc21	19%	i	-17%	i	i	19%
CC1CCN(C(c2cccs2)c2nnnn2Cc2ccccc2)CC1 (centres undefined)	-24%	15µM*	0%	i	?	-18%
Cc1cccc(C(c2sc3nc(-c4ccco4)nn3c2O)N2CCOCC2)c1 (centres undefined)	.	?	-1%	i	i	.
COc1ccc(Cn2c(=O)c3cccnc3n(Cc3cccc(OC)c3)c2=O)cc1	.	i	-11%	i	i	.
CC[C@H]1OC(=O)[C@H](C)[C@@H](O[C@H]2C[C@@](C)(OC)[C@@H](O)[C@H](C)O2)[C@H](C)[C@@H](O[C@@H]2O[C@@H](C)C[C@H](N(C)C)[C@@H]2O)[C@](C)(O)C[C@@H](C)C(=O)[C@H](C)[C@@H](O)[C@]1(C)O	.	.	-1%	.	.	.
CC1(C)COC(/C=C/c2ccc([N+](=O)[O-])cc2)=N1	23µM*	21µM*	-10%	?	?	?
Nc1c(-c2ccccc2)cnc2c(-c3ccccc3)cnn12	0%	i	.	i	i	9%
COC(=O)c1c(NC(=O)CN2CCC3(O)CCCCC3C2c2cc(OC)ccc2OC)sc(C)c1C (centres undefined)	-20%	?	-31%	i	?	-13%
O=C(COc1cccc2c1CCN(Cc1ccc(Br)cc1)C2=O)NCc1ccco1	-2%	2.6µM*	-12%	i	?	-5%
Cn1c(SCCOc2ccccc2Cl)nnc1-c1cccs1	-13%	18µM*	17%	i	i	-26%
O=S(=O)(NCC(c1ccco1)N1CCN(c2ccccc2)CC1)c1ccc(F)cc1 (centres undefined)	-10%	23µM*	-10%	i	i	-5%
O=C(CN(Cc1ccccc1)S(=O)(=O)c1ccc2c(c1)OCCO2)N/N=C/c1cccc(Br)c1	-15%	18µM*	-10%	i	i	-8%
COc1ccc(-c2cc3c(=O)n(CC(=O)NCCCN4CCN(Cc5ccccc5)CC4)ncn3n2)cc1	0%	i	.	i	i	1%
CCc1nc(NCc2ccc3c(c2)OCO3)c2oc3ccccc3c2n1	-12%	16µM*	-3%	i	?	-7%
Fc1ccc(-n2cc(CNCCc3ccccn3)c(-c3ccccc3Cl)n2)cc1	21µM*	21µM*	-22%	i	?	21µM*
COC(=O)c1c(OCc2ccccc2)cc(=O)n2c1CCN(Cc1cccc(C)n1)CC2	.	.	.	i	.	.
COc1ccc(F)cc1CN1CCN(C(=O)CCC(=O)Nc2nnc(C3CCCCC3)s2)CC1	14%	i	-25%	?	i	14%
CN1C2C=C3C(C#N)=C(N)C(C#N)(C#N)[C@H](c4c(F)cccc4F)[C@H]3C1CC2 (some centres undefined)	-13%[9.24 µM]	i	-14%	i	i	?
Cc1cccc(CN2CCCC(C(=O)Nc3ccc(-c4cscn4)cc3)C2)c1 (centres undefined)	?	?	-5%	i	16µM*	?
COc1ccc(NC(=O)c2ccccc2)cc1	-9%	i	14%	i	i	-8%
COc1ccccc1N1CCN(C2CC(=O)N(c3cccc(Cl)c3)C2=O)CC1 (centres undefined)	7%	i	-6%	i	i	8%
COc1ccccc1-c1noc(-c2ccc(N3CCN(C)CC3)c([N+](=O)[O-])c2)n1	.	i	3%	i	i	.
COc1ccccc1C(CCNS(=O)(=O)c1ccc(C)cc1)c1ccco1 (centres undefined)	1%	?	.	i	i	-6%
O=S(=O)(c1ccccc1)N1CCC(n2cnc3ccccc32)CC1	-1%	?	-11%	i	i	6%
CCc1ccc(/C=C2\SC(=S)N(CCCC(=O)NCCCN3CCOCC3)C2=O)cc1	?	i	.	10µM*	i	-18%
COc1cccc(N(CC(=O)NCCSc2ccc(Cl)cc2)S(C)(=O)=O)c1	-2%	16µM*	-8%	i	i	-7%

Screening results: PubChem, National Center for Advancing Translational Sciences (NCATS)
